UGM FP inh: Mtb UDP-galactopyranose mutase inhibition. purified UGM, fluorescence polarization probe displacement. inhibition, % at 10 µM. 320,000 compounds, 0.06% hits. AID 504406; in the data active = inhibition above about 10%, passing the limit was not always enough; inconclusive = no clear call, values can overlap the other calls
Target sequence (P9WIQ1 whole entry, looked up): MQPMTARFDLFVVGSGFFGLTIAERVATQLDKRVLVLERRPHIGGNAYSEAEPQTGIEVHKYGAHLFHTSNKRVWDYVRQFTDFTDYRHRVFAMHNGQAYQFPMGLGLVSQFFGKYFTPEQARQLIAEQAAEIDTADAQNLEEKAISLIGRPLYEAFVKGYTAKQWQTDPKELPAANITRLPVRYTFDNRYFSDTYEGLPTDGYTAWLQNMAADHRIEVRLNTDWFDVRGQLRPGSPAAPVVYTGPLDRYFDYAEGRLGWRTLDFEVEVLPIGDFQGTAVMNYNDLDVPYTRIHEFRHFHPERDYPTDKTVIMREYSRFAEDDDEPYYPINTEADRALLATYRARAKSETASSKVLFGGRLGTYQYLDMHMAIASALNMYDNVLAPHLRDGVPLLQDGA
Rv3671c inh: Rv3671c (M. tuberculosis) protease inhibition; 320,000 compounds, 0.048% hits; AID 2606; inhibition, % at 5.96 µM; in the data active = inhibition above about 38%;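 note: extracellular domain of Rv3671c used as enzyme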
FBA Mtb inh: inhibits M. tuberculosis FBA enzyme | P9WQA3 | 360,000 compounds, 2.3% hits | purified M. tuberculosis FBA, fluorescence read-out | inhibition, % at 1 µM; in the data active = inhibition above about 27%
Mtb betalactam: beta-lactam sensitization of Mtb H37Rv; M. tuberculosis H37Rv growth with meropenem, percent inhibition; inhibition, % at 25 µM; AID 434955; 330,000 compounds, 0.27% hits; call rule not given here;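 note: growth measured after seven days incubation then overnight dye step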
FadD28 binding: blocks FadD28 binding to the bisubstrate probe; 360,000 compounds, 0.22% hits; fluorescence polarization; inhibition, % at 12.5 µM; in the data active = inhibition above about 8.5%, passing the limit was not always enough; inconclusive = no clear call, values can overlap the other calls
GDH-TPI inh: counter-screen for M. tuberculosis FBA inhibitors: GDH-TPI coupled enzymes; inhibition, % at 4.8 µM; GDH-TPI coupled enzyme counterscreen, NADH absorbance; 360,000 compounds, 1.2% hits; in the data active = inhibition above about 30%
Hits are given with their value; . = inactive; ? = inconclusive; / = no result shown; + = active, no number. Shown are actives, neighbours in structure and some others; about 3.7% of the full set was active somewhere.

SMILES | UGM FP inh | Rv3671c inh | FBA Mtb inh | Mtb betalactam | FadD28 binding | GDH-TPI inh
CN(/N=C/c1ccncc1)C1=NCCN1 | . | . | . | . | . | .
COc1ccc(N=C2S/C(=C\c3ccco3)C(=O)N2CC(C)C)cc1 | . | . | . | . | . | .
CC(=O)c1c(C)[nH]c(C(=O)COC(=O)c2nccnc2N)c1C | . | . | 157 | . | . | .
CC1Oc2ccccc2C=C1/C=N\NC(=O)c1cccnc1 (configuration not stated) | . | . | . | . | . | 47.6
Cc1cc(C)n(CCNC(=O)[C@H]2O[C@@H](n3cnc4c(N)ncnc43)[C@H](O)[C@@H]2O)n1 | / | / | . | / | . | /
CCN1CCN(CCCNC(=O)c2ccc3c(c2)N(Cc2ccccc2)CCS3)CC1 | . | . | 170 | . | . | .
CN(C(=O)C1CCOC1)c1nnc(-c2ccccn2)s1 (configuration not stated) | . | . | . | . | . | .
CCc1ccc(NC(=O)Cc2cn(C)c3ccccc23)cc1 | . | . | . | . | . | .
COC(=O)c1sc2ccccc2c1C(=O)OC | / | / | . | / | . | .
CCOC(=O)CCc1c(C)c2ccc(OCC(=O)N3CCOCC3)c(C)c2oc1=O | . | . | 146 | . | . | .
COc1ccc(-c2nc(C#N)c(N3CCC(C(N)=O)CC3)o2)cc1OC | . | . | + | . | . | .
COC(=O)c1c(C)n(-c2ccc(OC)cc2)c2ccc(O)cc12 | . | . | . | . | . | .
O=C(COc1ccc(Cl)cc1Cl)NCCN1CCCC1 | / | / | . | / | . | .
COc1cc(-c2nnc(-c3cccs3)o2)cc(OC)c1OC | . | . | . | . | . | .
CCC(=O)Nc1c(OC(=O)CC)ccc2c(C)cc(=O)oc12 | . | . | 140 | . | . | .
Cc1cccc(CN(C)C[C@@H]2OCc3cnnn3CCCC(=O)N([C@H](C)CO)C[C@H]2C)c1 | / | / | . | / | . | .
Cc1cccn2c(=O)c3cc(C(=O)NCc4ccco4)c(=N)n(C(C)C)c3nc12 | . | . | + | . | . | .
CCOC(=O)/C(C#N)=C/Nc1ccccc1OC | . | . | . | . | . | 44
COc1ccc(S(=O)(=O)NC(=O)C2(C)CCN2C(=O)C2(c3ccc(Cl)cc3)CCC2)cc1 (configuration not stated) | / | / | . | / | . | .
S=c1[nH]nc(-c2ccc(Cl)cc2)n1/N=C/C=C/c1ccco1 | . | . | . | . | . | .
COc1ccc(OC)c(/C=C/C(=O)Nc2cccc(S(=O)(=O)NC3=NCCCCC3)c2)c1 | . | . | . | . | . | .
Cc1cc(/C=C2\SC(=S)NC2=O)cc(C)c1O | . | . | . | . | . | .
COc1ccc(/C(C)=N/Nc2ccc(C(=O)O)cc2)cc1OC | / | . | . | . | . | 56
CCCCNc1nc2ccccc2nc1NS(=O)(=O)c1ccc(F)cc1 | . | . | . | ? | . | .
CN1OC[C@@H]2CN(C(=O)CCc3ccccc3)[C@H](c3ccc(N4CCCCC4)cc3)C[C@@H]21 | / | / | . | / | . | /
SMILES | UGM FP inh | Rv3671c inh | FBA Mtb inh | Mtb betalactam | FadD28 binding | GDH-TPI inh
CCN(CC)CCCNC(=O)c1cc(Sc2nnc(C)s2)nc2ccccc12 | 25 | . | . | . | . | .
O=C(O)c1ccc(N2C(=O)c3cccc4cccc(c34)C2=O)cc1 | . | / | . | . | . | 38
CCCn1c(NC(=O)c2ccccc2)nc2ccccc21 | . | . | . | . | . | .
COc1ccc(C=Nc2cccc3c(=O)[nH][nH]c(=O)c23)c2ccccc12 | . | . | . | . | . | 31
O=C(/C=C/c1ccc(-c2cccc([N+](=O)[O-])c2)o1)N1CCOCC1 | . | . | . | . | . | 38
CC(=O)Nc1ccc2nc(NC(=O)COc3ccc([N+](=O)[O-])cc3)sc2c1 | . | . | . | . | . | .
CCNC(=O)Nc1ccc2c(c1)c(=O)n(C)n2CC=C(C)C | / | / | 173 | / | . | .
Nc1ccc2nc(-c3ccccc3)[nH]c2c1 | . | . | + | . | . | .
Cc1ccccc1-c1n[nH]c(=S)n1/N=C/C=C/c1ccco1 | . | . | . | . | . | 43
C=CCN1C=CC(=O)[C@@H](OC(=O)Nc2ccc(Br)cc2)[C@H]1c1ccccc1Br | / | / | . | / | . | 33
COc1cccc(NC(=O)C2(C)CCN2C(=O)CC2CCCC2)c1 (configuration not stated) | / | / | . | / | . | .
O=C(NC1CCCCC1)N(Cc1cc2cc3c(cc2[nH]c1=O)OCCO3)C1CCCCC1 | . | . | . | . | . | 35
O=C(Nc1ccc2c(c1)OCO2)c1cccs1 | . | . | . | . | . | .
CCOc1ccc(NC(=O)c2cc3cc4ccc(OC)cc4nc3o2)cc1 | . | . | . | . | . | .
CC1(C(=O)NC2CCCC2)CCC(=O)N1CCc1c[nH]c2ccccc12 (configuration not stated) | / | / | . | / | . | /
CN1CCN(CCCNC(=O)c2ccc3c(c2)N(Cc2ccc(F)cc2)CCS3)CC1 | . | . | 159 | . | . | .
COc1ccc(OC)c(CCNC(=O)c2ccc3c(c2)N(Cc2ccccc2)CCS3)c1 | . | . | . | . | . | .
COc1cc(/C=N/NC(=O)C(=O)NCc2cccnc2)ccc1O | . | . | . | . | . | 34.5
Cc1ccsc1CNS(=O)(=O)c1ccc(F)cc1 | . | . | . | . | . | .
CC(NC(=O)c1ccco1)C1CCCO1 (configuration not stated) | . | . | . | . | . | .
O=C(CCN1C(=O)S/C(=C/c2ccc(F)cc2)C1=O)Nc1ccc(O)c(C(=O)O)c1 | . | . | . | . | . | 32
C=CCNC(=O)c1cn(CC)c2cc(N3CCN(C(=O)c4ccco4)CC3)c(F)cc2c1=O | . | . | 97 | . | . | .
CCc1cc(=O)oc2c(CNCc3c(F)cccc3Cl)c(O)ccc12 | . | . | + | . | . | .
CCOC(=O)c1c(-c2ccccc2)c[nH]c1C | / | / | . | / | . | .
COc1cc(CNc2ccc3[nH]c(=O)[nH]c3c2)ccc1OCc1ccc(F)cc1 | . | . | . | . | . | .
Cn1cc(/C=C(\NC(=O)c2ccccc2)C(=O)NCCCN2CCOCC2)c2ccccc21 | . | . | . | . | . | 33
CCn1c2ccccc2c2cc(/C=N/n3cn[nH]c3=S)ccc21 | . | . | . | . | . | .
